PubChem BioAssay (NCATS)
Inconclusive results are not listed. Values without a mark were called inactive. The source made the active and inactive calls. The call rests on the fitted dose curve; in most records, active means well fitted cell-killing curve with a large enough effect; inconclusive means small, poorly fitted or top-dose-only effect; inactive means no such curve, though single readings can be large or run the other way.
Potency means the concentration at half of the fitted maximal effect.

Experiment: qHTS of pediatric cancer cell lines to identify multiple opportunities for drug repurposing: Primary screen for NB1643 cells (AID 1347099); further: nearly all actives have a fitted effect of over 50% in size;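 on activity change, negative = cytotoxic: plate controls were DMSO neutral control for no effect and bortezomib positive control for full effect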
Conditions: NB1643 neuroblastoma viability, CellTiter-Glo luminescence, 48 h; series mostly up to 46 µM; activity change, negative = cytotoxic: at the top concentration
Summary of the method: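 Following a 5-hour attachment period, cells at 500-1,000/well received compounds and were cultured for 48 hours. CellTiter-Glo was added and luminescence read to estimate viable, metabolically active cells.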
With CC(C)=CCCC(C)=CCCC(C)=CCSc1ccccc1C(=O)O the “activity change, negative = cytotoxic” value was -28.3%. In the case of COc1cc(OC2CCN(C)CC2)ccc1Nc1ncc2c(n1)n(C1CCCC1)c(=O)n2C, the Potency is reported as 10.5 µM (active). For Fc1cc(-c2cccc3ncc(-c4cnn(C5CCNCC5)c4)nc23)cc(F)c1CN1CCOCC1, the Potency was 18.7 µM (active). With COC(=O)[C@]12CCC(C)(C)C[C@@H]1[C@@H]1C(=O)C=C3[C@@]4(C)C=C(C#N)C(=O)C(C)(C)[C@@H]4CC[C@@]3(C)[C@]1(C)CC2 the Potency was 0.662 µM (active). With CN(C)CCCN=c1c2ccccc2n(C)c2[nH]c(=O)n(C)c(=O)c12 the Potency was 3.32 µM (active). In the case of Cn1c(=O)n(-c2ccc(C(C)(C)C#N)cc2)c2c3cc(-c4cnc5ccccc5c4)ccc3ncc21, the “activity change, negative = cytotoxic” value is reported as 118%. For O=C(Nc1nc2cccc(-c3ccc(CN4CCS(=O)(=O)CC4)cc3)n2n1)C1CC1, the Potency was 10.5 µM (active). With O=C(CCCCCCC(=O)Nc1ccc([C@H]2O[C@@H](CSc3nc(-c4ccccc4)c(-c4ccccc4)o3)C[C@@H](c3ccc(CO)cc3)O2)cc1)NO the Potency was 7.43 µM (active). With NCC(=O)Nc1ccc(-n2nc(C(F)(F)F)cc2-c2ccc3c(ccc4ccccc43)c2)cc1 the Potency was 18.7 µM (active). For Cc1cccc(C=NNc2cc(N3CCOCC3)nc(OCCc3ccccn3)n2)c1, the Potency was 16.6 µM (active). With NC1(Cc2ccc(Cl)cc2)CCN(c2ncnc3[nH]ccc23)CC1 the Potency was 20.9 µM (active). In the case of Cn1c2ccccc2c2c3c(c4c5ccccc5n(CCC#N)c4c21)CNC3=O, the Potency is reported as 1.87 µM (active). In the case of COCCOc1ccc2c(c1)ncn2-c1ccc2cccc(N3CCC(N)CC3)c2n1, the Potency is reported as 23.5 µM (active). With Cc1cn2c(-c3cn[nH]c3)cnc2c(Nc2ccc(C(=O)N3CCNCC3)cc2F)n1 the Potency was 18.7 µM (active). With Nc1nccc(Oc2ccc(NC(=O)c3c[nH]cc(-c4ccc(F)cc4)c3=O)cc2F)c1Cl the Potency was 14.8 µM (active). In the case of NC(=O)c1c(OCc2c(F)cc(Br)cc2F)nsc1NC(=O)NCCCCN1CCCC1, the “activity change, negative = cytotoxic” value is reported as -1.51%. In the case of CC(=O)c1c(C)c2cnc(Nc3ccc(N4CCNCC4)cn3)nc2n(C2CCCC2)c1=O, the Potency is reported as 16.6 µM (active). In the case of COC(=O)C1=C(C)NC(C)=C(C(=O)OCCN2CCN(C(c3ccccc3)c3ccccc3)CC2)C1c1cccc([N+](=O)[O-])c1 (stereo unspecified), the Potency is reported as 16.8 µM (active). With CC1(O)CC(c2nc(-c3ccc4ccc(-c5ccccc5)nc4c3)c3c(N)nccn23)C1 (stereo unspecified) the Potency was 2.09 µM (active). For C=CC(=O)Nc1cccc(Oc2nc(Nc3ccc(N4CCN(C)CC4)cc3OC)ncc2Cl)c1, the Potency was 1.18 µM (active). For CN(C1CCc2c(c3ccccc3n2CC(=O)O)C1)S(=O)(=O)c1ccc(F)cc1 (stereo unspecified), the Potency was 1.32 µM (active). For COC(=O)Nc1ccc(-c2nc(N3CCOCC3)c3cnn(C4CCN(Cc5cccnc5)CC4)c3n2)cc1, the “activity change, negative = cytotoxic” value was 15.9%. In the case of Cc1cc(Nc2ncnc3ccc(-c4ccc(CNCCS(C)(=O)=O)o4)cc23)ccc1Oc1ccn2ncnc2c1, the Potency is reported as 16.6 µM (active). For O=C(O)C1(Cc2cccc(Nc3nccs3)n2)CCC(Oc2cccc(Cl)c2F)CC1 (stereo unspecified), the “activity change, negative = cytotoxic” value was -10%. With O=C(O)c1ccc2cc(-c3ccc(O)c(C45CC6CC(CC(C6)C4)C5)c3)ccc2c1 the Potency was 0.372 µM (active). With Cc1cc(CN2CCN(c3c(Br)cnc4nc(-c5ccc(N6CCN(C)CC6)cc5)[nH]c34)CC2)no1 the Potency was 16.6 µM (active). In the case of Nc1cccc(-c2cc3c(Oc4cccc(O)c4)ncnc3[nH]2)c1, the Potency is reported as 20.9 µM (active). In the case of COc1cc(C(=O)N2CCC(N3CCN(C)CC3)CC2)ccc1Nc1ncc2c(n1)N(C)c1ccccc1C(=O)N2C, the Potency is reported as 9.35 µM (active). With COc1cccc(-c2ccc(NC(=O)C3=C(C(=O)O)CCC3)c(F)c2)c1 the Potency was 5.26 µM (active).

Experiment: qHTS of pediatric cancer cell lines to identify multiple opportunities for drug repurposing: Primary screen for LAN-5 cells (AID 1347100)
Conditions: LAN-5 neuroblastoma viability, CellTiter-Glo luminescence, 48 h; series mostly up to 46 µM; activity change, negative = cytotoxic: at the top concentration
Summary of the method: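 Viability after 48 h compound treatment at 37C, 500-1,000 cells/well, read as ATP luminescence with CellTiter-Glo. Primary screens used 11-point (MIPE, 0.78 nM-46 µM) or 8-point (NPC, 0.59 nM-46 µM) final concentrations; follow-up screens used 11-point dilutions.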
For COc1cc(OC2CCN(C)CC2)ccc1Nc1ncc2c(n1)n(C1CCCC1)c(=O)n2C, the Potency was 13.2 µM (active). For Fc1cc(-c2cccc3ncc(-c4cnn(C5CCNCC5)c4)nc23)cc(F)c1CN1CCOCC1, the Potency was 26.4 µM (active). In the case of COC(=O)[C@]12CCC(C)(C)C[C@@H]1[C@@H]1C(=O)C=C3[C@@]4(C)C=C(C#N)C(=O)C(C)(C)[C@@H]4CC[C@@]3(C)[C@]1(C)CC2, the Potency is reported as 0.833 µM (active). In the case of CN(C)CCCN=c1c2ccccc2n(C)c2[nH]c(=O)n(C)c(=O)c12, the Potency is reported as 2.09 µM (active). For Cn1c(=O)n(-c2ccc(C(C)(C)C#N)cc2)c2c3cc(-c4cnc5ccccc5c4)ccc3ncc21, the Potency was 1.66 µM (active). In the case of COc1cc2c(Oc3ccc4[nH]c(C)cc4c3F)ncnc2cc1OCCCN1CCCC1, the Potency is reported as 20.9 µM (active). With O=C(CCCCCCC(=O)Nc1ccc([C@H]2O[C@@H](CSc3nc(-c4ccccc4)c(-c4ccccc4)o3)C[C@@H](c3ccc(CO)cc3)O2)cc1)NO the Potency was 8.33 µM (active). For CCN1CCN(CC(=O)Nc2ccc(-c3cccc4c(=O)cc(N5CCOCC5)oc34)c3sc4ccccc4c23)CC1, the Potency was 0.833 µM (active). For NCC(=O)Nc1ccc(-n2nc(C(F)(F)F)cc2-c2ccc3c(ccc4ccccc43)c2)cc1, the Potency was 23.5 µM (active). With NC1(Cc2ccc(Cl)cc2)CCN(c2ncnc3[nH]ccc23)CC1 the Potency was 18.7 µM (active). With Cn1c2ccccc2c2c3c(c4c5ccccc5n(CCC#N)c4c21)CNC3=O the Potency was 5.9 µM (active). For Cc1cc(Nc2cc(CN3CCOCC3)c3nc(C)c(Cc4ccc(Cl)cc4F)n3n2)n[nH]1, the Potency was 0.469 µM (active). With COCCOc1ccc2c(c1)ncn2-c1ccc2cccc(N3CCC(N)CC3)c2n1 the Potency was 9.35 µM (active). In the case of Cc1cn2c(-c3cn[nH]c3)cnc2c(Nc2ccc(C(=O)N3CCNCC3)cc2F)n1, the Potency is reported as 16.6 µM (active). With Nc1nccc(Oc2ccc(NC(=O)c3c[nH]cc(-c4ccc(F)cc4)c3=O)cc2F)c1Cl the Potency was 1.18 µM (active). For CC(=O)c1c(C)c2cnc(Nc3ccc(N4CCNCC4)cn3)nc2n(C2CCCC2)c1=O, the Potency was 18.7 µM (active). With CC1(O)CC(c2nc(-c3ccc4ccc(-c5ccccc5)nc4c3)c3c(N)nccn23)C1 (stereo unspecified) the Potency was 0.418 µM (active). In the case of C=CC(=O)Nc1cccc(Oc2nc(Nc3ccc(N4CCN(C)CC4)cc3OC)ncc2Cl)c1, the Potency is reported as 1.05 µM (active). In the case of CN(C1CCc2c(c3ccccc3n2CC(=O)O)C1)S(=O)(=O)c1ccc(F)cc1 (stereo unspecified), the Potency is reported as 5.26 µM (active). In the case of COC(=O)Nc1ccc(-c2nc(N3CCOCC3)c3cnn(C4CCN(Cc5cccnc5)CC4)c3n2)cc1, the Potency is reported as 14.8 µM (active). With Cc1cc(Nc2ncnc3ccc(-c4ccc(CNCCS(C)(=O)=O)o4)cc23)ccc1Oc1ccn2ncnc2c1 the Potency was 14.8 µM (active). For O=C(O)c1ccc2cc(-c3ccc(O)c(C45CC6CC(CC(C6)C4)C5)c3)ccc2c1, the Potency was 0.59 µM (active). In the case of COc1cc(-c2nn(C3CCC(N4CCN(C(C)=O)CC4)CC3)c3ncnc(N)c23)ccc1NC(=O)c1cc2ccccc2n1C (stereo unspecified), the Potency is reported as 0.332 µM (active). In the case of Cc1cc(CN2CCN(c3c(Br)cnc4nc(-c5ccc(N6CCN(C)CC6)cc5)[nH]c34)CC2)no1, the Potency is reported as 0.418 µM (active). With Nc1cccc(-c2cc3c(Oc4cccc(O)c4)ncnc3[nH]2)c1 the Potency was 11.8 µM (active). For COc1cc(C(=O)N2CCC(N3CCN(C)CC3)CC2)ccc1Nc1ncc2c(n1)N(C)c1ccccc1C(=O)N2C, the Potency was 5.26 µM (active). In the case of COc1cccc(-c2ccc(NC(=O)C3=C(C(=O)O)CCC3)c(F)c2)c1, the Potency is reported as 13.2 µM (active).
